Test [1] concerns the target Methanococcus maripaludis chaperonin (MmCpn) (UniProt Q6LX38). As to the kind of experiment: High-Throughput Screening for Modulators of Cytosolic Chaperonin Activity: MmCpn Primary Screen (AID 488978).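 Note: 50 nM MmCpn enzyme hydrolysing 30 µM ATP at 37 °C; 0% is about no effect.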 In outline:
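ADP formation read by HTRF Transcreener, 665/590 nm emission after 320 nm excitation. Enzyme: archaeal chaperonin at 50 nM final; substrate ATP 30 uM final; 10 min, 37C, after 5 min compound preincubation at RT.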

The target of test [2] is Transient receptor potential cation channel subfamily V member 1 (Homo sapiens) (UniProt Q8NER1). As to the kind of experiment: HTS Assay for Compounds that Act as Enhancers of the Vanilloid Receptor 1 (AID 488979). Note: 0% is about no effect. In a few lines:
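TRPV1 cells loaded with Fluo-8 calcium dye; compound added and Ca2+ signal (ex 480/em 520 nm) followed 3 min, then capsaicin at EC20 added and read 2 more min to detect enhancement.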

Test [3] deals with Thyrotropin receptor (Homo sapiens) (UniProt P16473). As to the kind of experiment: qHTS Assay for Antagonists of the Thyroid Stimulating Hormone Receptor (AID 488980). Note: series mostly up to about 58 µM; 0% is about no effect. In a few lines: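 TSHR-HEK293 cells; 70 uM RO 20-1724 PDE inhibitor; compound + EC80 TSH (4 nM final); anti-cAMP cryptate antibody/cAMP-d2 in lysis buffer, 30 min RT; HTRF 665/620 nm read.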
A general note: qHTS replaces the single test concentration by a dilution series.

Test [4] has as its target D(1A) dopamine receptor (Homo sapiens) (UniProt P21728). As to the kind of experiment: HTS Assay for Allosteric Agonists of the Human D1 Dopamine Receptor: Primary Screen for Agonists (AID 488981). Note: 0% is about no effect. In outline:
(§1)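 Tetracycline-induced HEK293 Trex D1 cells with forced coupling to calcium, loaded with no-wash calcium dye; kinetic fluorescence read 180 s after compound addition for agonism, then a further 180 s after an EC20 dopamine challenge for potentiation.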

Test [5] is described as follows: Validation screen for small molecules that induce genotoxicity in human embryonic kidney (HEK293T) cells expressing luciferase-tagged ELG1 (AID 493106). Note: potency is the fitted concentration of half-maximal effect. In a few lines: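 ELG1-luciferase reporter readout (ONE-Glo, 30 min, room temperature) after 16 hr compound treatment at 37 °C of HEK293T cells at 2,000 per well. Rising luminescence flags genotoxic stress.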
Test [6] deals with Thyrotropin-releasing hormone receptor (Homo sapiens) (UniProt P34981). As to the kind of experiment: qHTS for Small Molecule Agonists and Allosteric Enhancers of Human TRH Receptor: Validation Screen for Agonists (AID 493127;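 active = calcium activation more than 3 SD above the typical response in the agonist read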;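 note: intracellular calcium rise by fluo-8 fluorescence before TRH EC20 addition; 0% is about no effect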). The settings on record: TRH receptor agonist cell assay; at 2 µM; stronger effect = higher value. In a few lines:
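Compound-evoked intracellular calcium release in fluo-8-loaded TRHR cells, read kinetically on FDSS (Ex 480/Em 530, 1 s/cycle) after 23 nL pintool transfer. Agonist phase preceded 10 nM TRH EC20 addition.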

A short description of test [7]: Nrf2 qHTS screen for inhibitors: Validation (AID 493153; active = well fitted inhibition curve with a large enough effect in the main read-out, with a control signal flat, not every such curve was filed as active). The settings on record: Potency: luciferase luminescence; viability change: measured here: cytotoxicity max response. In outline:
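Concentration-response on A549 ARE_Fluc reporter cells exposed 18-24 h at 37 C, 5% CO2. Cytotoxicity read first by CellTiter-Fluor fluorescence (Ex 405/Em 525), then Nrf2 inhibition by BugLite luminescence after 15 min.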

A short description of test [8]: qHTS for Inhibitors of Cell Surface uPA Generation: Validation Assay (AID 493164).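 Note: RAW 264.7 macrophage cells exposed to compound for 18 h; 0% is about no effect.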 In a few lines:
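ATP-Lite luminescence read-out: ATP remains high when uPA activity-dependent LF translocation into the cytoplasm is blocked. RAW 264.7 cells, 18 h compound exposure at 37 C; 7-point titration, 2.45 nM to 38.3 uM final.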

In test [9] the target is Galactokinase (Homo sapiens) (UniProt P51570). As to the kind of experiment: qHTS Validation Assay for Inhibitors of Human Galactokinase (GALK) (AID 493189). Note: 0% is about no effect. In outline: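 Luminescence from leftover ATP (Kinase-Glo Plus, 10 min) served as read-out after a 1 h room-temperature reaction of 5 nM GALK, 100 uM galactose and 35 uM ATP at pH8.0.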
Chain of Galactokinase (Homo sapiens) (P51570 whole entry, looked up): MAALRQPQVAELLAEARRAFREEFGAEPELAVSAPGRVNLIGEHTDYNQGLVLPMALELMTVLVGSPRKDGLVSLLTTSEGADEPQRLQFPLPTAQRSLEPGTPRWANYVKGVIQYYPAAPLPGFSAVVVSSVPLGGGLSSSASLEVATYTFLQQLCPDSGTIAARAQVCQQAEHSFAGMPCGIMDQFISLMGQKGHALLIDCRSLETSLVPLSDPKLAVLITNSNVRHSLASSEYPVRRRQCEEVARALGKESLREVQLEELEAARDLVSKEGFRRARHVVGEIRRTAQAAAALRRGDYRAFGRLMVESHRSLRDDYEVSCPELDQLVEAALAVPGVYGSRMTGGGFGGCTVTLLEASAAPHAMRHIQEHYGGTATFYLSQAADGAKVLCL
The nature of test [10]: Validation screen for small molecules that induce DNA re-replication in SW480 colon adenocarcinoma cells (AID 504364). Note: potency is the fitted concentration of half-maximal effect. In a few lines: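 Image-based DNA content read-out: Hoechst stain 40 min, total nuclear fluorescence intensity (ex 405 nm, em 500-530 nm) after 48 h compound exposure of 250 SW480 cells/well at 37 C, 5% CO2, versus DMSO vehicle.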
For test [11], the target named is Peptidyl-prolyl cis-trans isomerase NIMA-interacting 1 (Homo sapiens) (UniProt Q13526). As to the kind of experiment: qHTS Validation Assay to Find Inhibitors of Pin1 (AID 504536; active = well fitted inhibition curve with a large enough effect in the polarisation, with a control signal flat, not every such curve was filed as active; the % refers to the polarisation;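 note: 0% = full Pin1 enzyme wells and -100% = no-enzyme wells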). In outline:
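Fluorescence polarization competition: compounds (titration) displace HiFluor-488-labeled Pin1-1b peptide from Pin1 (0.3 uM final) in pH 7.5 HEPES buffer with DTT, 10 min at room temperature; %Activity normalized to no-enzyme wells, curves fitted.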

For test [12], the target named is Phosphoglycerate kinase, glycosomal (Trypanosoma brucei brucei) (UniProt P07378). As to the kind of experiment: qHTS Validation Assay to Find Inhibitors of Phosphoglycerate Kinase (AID 504547).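 Note: control wells lack PGK and mark full inhibition.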 In outline: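 Compounds are pinned into the substrate/PGK mixture, and GAPDH (100nM final) is added to start the reaction by producing 1,3-BPG. After 60 minutes at room temperature, Kinase-Glo Plus is added and luminescence is measured 10 minutes later.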
Chain of Phosphoglycerate kinase, glycosomal (Trypanosoma brucei brucei) (P07378 whole entry, looked up): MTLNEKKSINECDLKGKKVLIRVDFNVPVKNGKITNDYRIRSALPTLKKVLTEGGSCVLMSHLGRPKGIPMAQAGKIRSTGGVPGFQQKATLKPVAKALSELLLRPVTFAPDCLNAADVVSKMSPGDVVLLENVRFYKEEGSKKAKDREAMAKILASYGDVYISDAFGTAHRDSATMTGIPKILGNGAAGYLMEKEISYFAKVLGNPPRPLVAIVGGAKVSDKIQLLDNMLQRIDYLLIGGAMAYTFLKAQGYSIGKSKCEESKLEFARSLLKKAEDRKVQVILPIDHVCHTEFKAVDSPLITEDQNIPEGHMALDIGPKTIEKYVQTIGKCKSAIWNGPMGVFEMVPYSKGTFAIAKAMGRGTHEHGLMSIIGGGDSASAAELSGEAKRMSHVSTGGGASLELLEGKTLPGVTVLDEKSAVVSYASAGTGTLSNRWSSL

Test [13] deals with Ubiquitin carboxyl-terminal hydrolase 1 (Homo sapiens) (UniProt O94782). As to the kind of experiment: Inhibitors of USP1/UAF1: Pilot qHTS (AID 504865).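 Note: rhodamine fluorescence freed from ubiquitin-rhodamine substrate followed over time; top concentration of the series differs between compounds; % is set by controls: 0 for no effect and ±100 for the full control effect; nearly all actives have a fitted effect of over 35% in size.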 In a few lines:
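1nM USP1/UAF1 + cpd, 15 min RT; start w/ Ub-Rho 150nM final; kinetic FL 480/540 nm, 6 reads q60 s. Buffer 50mM HEPES pH 7.8, 0.5mM EDTA, 1mM TCEP, 0.01% Tween-20, 0.1 mg/ml BSA.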

A short description of test [14]: qHTS for Inhibitors of ATXN expression: Validation of Cytotoxic Assay (AID 588349). Note: % is set by controls: 0 for no effect and ±100 for the full control effect. In outline:
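Cytotoxicity counter-screen: ATP-based luminescent viability (CellTiter Glo) after 72 hr exposure of HEK293 cells to a compound titration at 37 degrees C.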

Test [15] addresses D(1A) dopamine receptor (Homo sapiens) (UniProt P21728). As to the kind of experiment: HTS Assay for Allosteric Agonists of the Human D1 Dopamine Receptor: Primary Screen for Potentiators (AID 488982). Note: 0% is about no effect. In outline: as §1
The target is the same in test [16]. As to the kind of experiment: HTS Assay for Allosteric Agonists of the Human D1 Dopamine Receptor: Primary Screen for Antagonists (AID 488983).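 Note: calcium flux response to an EC80 dopamine challenge measured with no-wash dye; % is set by controls: 0 for no effect and ±100 for the full control effect; nearly all actives have a fitted effect of over 65% in size.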 In a few lines:
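Calcium-flux read-out in inducible HEK293 T-REx cells expressing D1, dye-loaded 30–90 min at room temperature. Kinetic reads: 180 s after compound (agonist phase), then 180 s after an EC80 dopamine challenge.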

Test [17] addresses ATPase family AAA domain-containing protein 5 (Homo sapiens) (UniProt Q96QE3). As to the kind of experiment: Validation screen for small molecules that inhibit ELG1-dependent DNA repair in human embryonic kidney (HEK293T) cells expressing luciferase-tagged ELG1 (AID 493107). Note: nearly all actives have a fitted effect of over 70% in size. Note: potency is the fitted concentration of half-maximal effect. In outline:
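Luciferase read-out, ONE-Glo, 30 min at room temperature, follows 16 h co-exposure at 37 C of compound and the DNA-damaging agent 5-fluorouridine. Cells: HEK293T with ELG1-luciferase fusion, 2,000 per well, DMSO as vehicle.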

For test [18], the target named is phosphoglycerate mutase (Leishmania major) (UniProt Q4Q090). As to the kind of experiment: qHTS Validation Assay to Find Inhibitors of Phosphoglycerate Mutase (AID 504548). Note: series mostly up to about 58 µM; % is set by controls: 0 for no effect and ±100 for the full control effect. The settings on record: Potency: inhibition qHTS. In outline: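 Lm PGAM 1.25nM final; 100 mM TEA pH 7.6, 5 mM MgCl2, 0.01% Tween-20; 45 min RT; Kinase-GloPlus, 10 min; end-point luminescence. Enzyme-free wells as negative controls.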

Results filed as inconclusive are left out. The source made the active and inactive calls. Unless noted, calls come from the whole dose curve; as a rule, active = well fitted curve in the direction sought with a large enough effect; inconclusive = small, poorly fitted or top-dose-only effect, or another doubt; inactive = no such curve, though single readings can be large; an effect the other way counts as inactive or inconclusive.

Chain of ATPase family AAA domain-containing protein 5 (Homo sapiens) (Q96QE3 whole entry, looked up, the tested form may be a part): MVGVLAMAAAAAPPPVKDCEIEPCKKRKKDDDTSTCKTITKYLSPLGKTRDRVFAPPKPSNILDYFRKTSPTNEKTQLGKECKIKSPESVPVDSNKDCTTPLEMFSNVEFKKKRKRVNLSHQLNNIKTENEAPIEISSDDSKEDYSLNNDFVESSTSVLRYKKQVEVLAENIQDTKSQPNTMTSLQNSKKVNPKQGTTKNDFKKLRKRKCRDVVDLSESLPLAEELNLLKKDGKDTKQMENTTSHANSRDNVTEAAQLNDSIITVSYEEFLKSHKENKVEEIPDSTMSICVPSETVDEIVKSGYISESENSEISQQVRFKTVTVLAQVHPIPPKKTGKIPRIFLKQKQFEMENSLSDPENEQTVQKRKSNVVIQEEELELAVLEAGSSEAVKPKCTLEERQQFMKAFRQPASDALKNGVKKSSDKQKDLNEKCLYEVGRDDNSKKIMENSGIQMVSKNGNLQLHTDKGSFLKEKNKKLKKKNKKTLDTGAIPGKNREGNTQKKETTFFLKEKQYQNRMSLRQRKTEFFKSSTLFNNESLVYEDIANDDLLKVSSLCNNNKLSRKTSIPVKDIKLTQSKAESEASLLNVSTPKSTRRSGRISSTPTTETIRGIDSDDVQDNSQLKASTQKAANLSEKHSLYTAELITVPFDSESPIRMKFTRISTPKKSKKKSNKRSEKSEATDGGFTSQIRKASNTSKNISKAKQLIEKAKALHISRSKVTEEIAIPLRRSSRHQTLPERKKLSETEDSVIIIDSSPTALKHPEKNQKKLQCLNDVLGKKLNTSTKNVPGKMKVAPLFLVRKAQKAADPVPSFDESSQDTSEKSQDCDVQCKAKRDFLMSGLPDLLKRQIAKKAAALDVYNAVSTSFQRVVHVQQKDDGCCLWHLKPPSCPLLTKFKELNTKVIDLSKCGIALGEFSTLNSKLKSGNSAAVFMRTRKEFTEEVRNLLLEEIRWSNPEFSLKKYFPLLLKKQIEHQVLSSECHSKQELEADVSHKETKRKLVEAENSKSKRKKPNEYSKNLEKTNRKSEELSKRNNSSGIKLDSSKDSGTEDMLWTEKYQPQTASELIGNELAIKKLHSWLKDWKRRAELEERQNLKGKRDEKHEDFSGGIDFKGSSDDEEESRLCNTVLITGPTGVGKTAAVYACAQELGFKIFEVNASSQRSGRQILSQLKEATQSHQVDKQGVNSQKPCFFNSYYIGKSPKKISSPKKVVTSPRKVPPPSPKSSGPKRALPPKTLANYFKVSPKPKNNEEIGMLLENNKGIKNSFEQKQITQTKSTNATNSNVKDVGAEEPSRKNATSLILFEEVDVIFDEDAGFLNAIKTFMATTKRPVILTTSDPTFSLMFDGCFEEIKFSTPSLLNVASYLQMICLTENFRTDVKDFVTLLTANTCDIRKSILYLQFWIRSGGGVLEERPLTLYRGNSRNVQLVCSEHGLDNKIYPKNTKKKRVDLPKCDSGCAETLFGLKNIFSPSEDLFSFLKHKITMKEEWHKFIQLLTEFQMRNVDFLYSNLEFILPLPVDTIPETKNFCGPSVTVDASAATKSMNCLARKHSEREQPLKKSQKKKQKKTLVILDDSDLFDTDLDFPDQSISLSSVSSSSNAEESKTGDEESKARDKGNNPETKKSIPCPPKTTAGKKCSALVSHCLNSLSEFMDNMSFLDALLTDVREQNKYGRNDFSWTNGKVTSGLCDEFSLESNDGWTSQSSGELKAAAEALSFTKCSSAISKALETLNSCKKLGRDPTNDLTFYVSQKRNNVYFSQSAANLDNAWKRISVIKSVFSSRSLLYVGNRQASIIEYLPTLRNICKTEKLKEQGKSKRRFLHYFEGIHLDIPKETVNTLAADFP
Chain of Peptidyl-prolyl cis-trans isomerase NIMA-interacting 1 (Homo sapiens) (Q13526 whole entry, looked up): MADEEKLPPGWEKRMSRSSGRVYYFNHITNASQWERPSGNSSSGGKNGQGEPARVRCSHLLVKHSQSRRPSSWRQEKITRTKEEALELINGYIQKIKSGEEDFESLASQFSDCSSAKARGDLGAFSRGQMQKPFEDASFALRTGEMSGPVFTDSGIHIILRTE
Chain of Ubiquitin carboxyl-terminal hydrolase 1 (Homo sapiens) (O94782 whole entry, looked up): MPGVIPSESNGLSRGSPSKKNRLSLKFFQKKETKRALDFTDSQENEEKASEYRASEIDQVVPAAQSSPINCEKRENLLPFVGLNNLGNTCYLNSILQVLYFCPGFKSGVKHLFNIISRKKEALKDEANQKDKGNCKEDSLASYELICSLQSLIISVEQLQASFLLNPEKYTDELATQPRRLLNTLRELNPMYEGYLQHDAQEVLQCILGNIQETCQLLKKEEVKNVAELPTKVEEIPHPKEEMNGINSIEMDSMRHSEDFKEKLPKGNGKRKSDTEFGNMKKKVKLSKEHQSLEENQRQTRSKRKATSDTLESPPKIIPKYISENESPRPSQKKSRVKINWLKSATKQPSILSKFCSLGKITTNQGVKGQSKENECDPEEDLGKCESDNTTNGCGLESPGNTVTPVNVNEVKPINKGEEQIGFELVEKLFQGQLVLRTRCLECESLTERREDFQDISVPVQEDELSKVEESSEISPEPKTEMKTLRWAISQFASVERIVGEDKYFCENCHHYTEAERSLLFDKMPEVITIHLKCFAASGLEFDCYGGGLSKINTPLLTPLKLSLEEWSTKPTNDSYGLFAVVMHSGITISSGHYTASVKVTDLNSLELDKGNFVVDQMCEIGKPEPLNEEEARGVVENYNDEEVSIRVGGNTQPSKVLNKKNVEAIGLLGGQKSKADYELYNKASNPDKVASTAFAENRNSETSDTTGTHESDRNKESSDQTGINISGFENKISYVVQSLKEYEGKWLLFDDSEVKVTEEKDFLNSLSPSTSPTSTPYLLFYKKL
Chain of D(1A) dopamine receptor (Homo sapiens) (P21728 whole entry, looked up): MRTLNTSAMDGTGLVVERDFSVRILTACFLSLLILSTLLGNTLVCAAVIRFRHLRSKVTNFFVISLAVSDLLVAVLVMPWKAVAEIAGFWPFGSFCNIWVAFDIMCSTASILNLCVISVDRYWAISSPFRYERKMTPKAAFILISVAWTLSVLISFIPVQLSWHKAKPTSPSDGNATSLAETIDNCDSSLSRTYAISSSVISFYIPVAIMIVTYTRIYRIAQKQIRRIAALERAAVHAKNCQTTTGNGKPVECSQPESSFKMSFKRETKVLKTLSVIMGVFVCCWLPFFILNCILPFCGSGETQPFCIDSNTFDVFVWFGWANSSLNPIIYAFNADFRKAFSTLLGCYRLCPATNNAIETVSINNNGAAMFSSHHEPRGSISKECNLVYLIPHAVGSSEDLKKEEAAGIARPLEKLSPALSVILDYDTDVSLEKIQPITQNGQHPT
Chain of Methanococcus maripaludis chaperonin (MmCpn) (Q6LX38 1-543): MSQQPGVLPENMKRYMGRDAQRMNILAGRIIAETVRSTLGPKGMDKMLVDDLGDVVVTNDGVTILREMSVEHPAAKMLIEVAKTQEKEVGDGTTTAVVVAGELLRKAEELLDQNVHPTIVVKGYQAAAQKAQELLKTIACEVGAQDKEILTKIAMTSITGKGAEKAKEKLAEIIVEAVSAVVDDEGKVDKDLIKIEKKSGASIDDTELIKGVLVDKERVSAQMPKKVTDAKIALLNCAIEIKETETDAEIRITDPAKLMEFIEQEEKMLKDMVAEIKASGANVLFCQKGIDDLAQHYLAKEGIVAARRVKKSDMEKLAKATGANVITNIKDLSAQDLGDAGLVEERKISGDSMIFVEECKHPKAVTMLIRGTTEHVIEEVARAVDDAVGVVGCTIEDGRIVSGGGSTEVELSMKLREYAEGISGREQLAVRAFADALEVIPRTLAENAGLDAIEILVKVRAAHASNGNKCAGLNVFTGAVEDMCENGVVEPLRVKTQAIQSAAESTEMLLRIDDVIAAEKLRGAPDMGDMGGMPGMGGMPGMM
Chain of Thyrotropin-releasing hormone receptor (Homo sapiens) (P34981 whole entry, looked up): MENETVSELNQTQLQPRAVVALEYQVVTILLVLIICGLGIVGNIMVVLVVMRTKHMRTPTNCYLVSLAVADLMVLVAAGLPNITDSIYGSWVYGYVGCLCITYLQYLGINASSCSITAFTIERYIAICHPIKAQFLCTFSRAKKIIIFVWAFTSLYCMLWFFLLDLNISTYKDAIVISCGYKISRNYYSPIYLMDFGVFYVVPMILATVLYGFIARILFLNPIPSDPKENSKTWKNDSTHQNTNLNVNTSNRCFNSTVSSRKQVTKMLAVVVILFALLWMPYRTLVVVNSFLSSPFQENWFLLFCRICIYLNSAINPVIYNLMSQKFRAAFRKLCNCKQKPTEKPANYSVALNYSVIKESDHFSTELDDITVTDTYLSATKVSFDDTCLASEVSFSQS

With `Fc1cccc(/C=N/N=C/c2cccc(F)c2)c1`, the compound was classed as inactive in test [1], in [2], in test [3] and in test [8]. Besides, the Potency entry in test [4], in [7], in test [9], in [10], in test [11] and in test [12] was “inactive” in each case. Moreover, the Potency entry in [13] and in test [14] was “inactive” in each case. In addition, the Potency in test [5] was 23.1 µM (active). In test [6], the activation was -7.56% (inactive). Moreover, the viability change in [7] was 1.98%.
Take `CCCCC/C=C\CC(O)/C=C/c1cccc(CC(O)CCCCO)n1` (stereo not drawn): the compound was called inactive in test [1], in test [2] and in test [3]. Moreover, the Potency entry in test [15], in test [16], in [5], in test [17], in test [7] and in [9] was “inactive” in each case. Besides, the Potency result in test [10], in [11], in [12], in test [18] and in test [14] was “inactive” each time. Also, the activation in [6] is -2.94% (inactive). In addition, in test [7], the viability change is -0.641%.
In the case of `COc1cccc(OC)c1OCCNCC1COc2ccccc2O1` (stereo not drawn), the call in [1], in test [2] and in [3] was inactive. In addition, the Potency result in test [15], in [5], in test [17], in test [7], in test [9] and in test [10] was “inactive” in each case. The Potency entry in test [11], in test [12], in test [18], in test [13] and in test [14] was “inactive” throughout. Moreover, the activation in [6] is -3.69% (inactive). Besides, the viability change in test [7] is 4.98%.
Consider `CCCCCCCCCCCCCCCCCC(=O)OC(CC(=O)O)C[N+](C)(C)C` (stereo not drawn), for which the compound was classed as inactive in test [1], in [2] and in test [3]. The Potency result in [15], in [5], in test [17], in test [9], in test [12] and in [18] was “inactive” throughout. Besides, the activation in test [6] was -0.5% (inactive). For the same compound, in test [10], the Potency is 11.6 µM (active).
For the compound `Cc1ccc(C(=O)O[C@H](C(=O)O)[C@@H](OC(=O)c2ccc(C)cc2)C(=O)O)cc1` (tested in a mixture with another compound), the result in [1], in test [2] and in test [8] was inactive. Further, the Potency entry in test [4], in test [15], in test [16], in test [5], in test [17] and in test [7] was “inactive” in each case. The Potency result in [9], in test [10], in test [11], in [12], in test [13] and in test [14] was “inactive” in each case. Further, the activation in test [6] was 1.25% (inactive). Moreover, in test [7], the viability change was -3.95%.
For the compound `CC12C(=O)OC(=O)C1(C)C1CCC2O1` (stereo not drawn), the compound was called inactive in test [1] and in test [2]. Further, the Potency entry in [4], in test [15], in test [9], in test [10], in test [11] and in test [12] was “inactive” in each case. Further, the Potency entry in test [18] and in test [13] was “inactive” throughout. Besides, the Potency in test [5] is 2.91 µM (active); in test [17], 14.6 µM (active). Moreover, in [6], the activation is -0.25% (inactive).
In the case of `Fc1ccc(C(OCCCc2cnc[nH]2)c2ccc(F)cc2)cc1`, the compound was called inactive in [1], in [2], in test [3] and in test [8]. The Potency entry in test [15], in test [16], in test [5], in test [17], in test [7] and in test [9] was “inactive” each time. Besides, the Potency result in [10], in [12] and in [14] was “inactive” throughout. For the same compound, the activation in test [6] is -5.06% (inactive). Also, the viability change in test [7] was 0.0521%.

For the origin of these results see PubChem BioAssay (NCATS).
